Reference: PubChem BioAssay AID2254 (The Scripps Research Institute Molecular Screening Center, 2010)
The source made the active and inactive calls. How the calls were made is not given here.

Assay: RBBP9 hydrolase inhibition, IC50 by ABPP – biochemical, gel-based ABPP, late-stage follow-up (AID 2254)
Conditions: fluorophosphonate probe labeling of RBBP9

IC50, inactive:
COc1ccc(C(=O)ON=C2C=C(C)C(=O)C(C)=C2)cc1 > 100 µM
C/C(=N\OC(=O)c1ccc(F)cc1)c1nccs1 > 100 µM
C/C(=N\OC(=O)C1CCCCC1)c1nccs1 > 100 µM
COc1ccc(C(=O)O/N=C(\C)c2nccs2)cc1 > 100 µM
C/C(=N\OC(=O)c1ccccc1)c1nccs1 > 100 µM
CC1=CC(=NOC(=O)/C=C/c2ccccc2)C=C(C)C1=O > 100 µM
C/C(=N\OC(=O)c1ccc(Cl)cc1)c1nccs1 > 100 µM
